According to the supplement of paper PMC7156485:
± gives the standard deviation of the averaged measurements.

Key:
Conditions in all cases: concentration: 10 µM; 24 h
HCC1569 [1] = experiment: cell number relative to DMSO (% of DMSO); higher = more cells (less growth inhibition / toxicity)
How it was run: (§1)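 Cells were seeded at 800 per well in 384-well plates with RPMI containing 10% FBS; both HCC1569 and TDF lines were used. Compounds were added at 10 µM for 24 h at 37 °C, in triplicate, before fixation in 3.7% formaldehyde and staining with a rabbit anti-H1.0 antibody, an AlexaFluor 647 secondary and DAPI. H1.0 nuclear intensity or cell number is reported as percent of the plate control using the median of replicates, and HCC1569 values were smoothed for positional effects.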

TDF [2] = experiment: as above
How it was run: as §1

TDF [3] = experiment: H1.0 immunofluorescence intensity relative to DMSO (% of DMSO); higher = stronger H1.0 induction, active = 120 or more
How it was run: as §1

HCC1569 [4] = experiment: H1.0 immunofluorescence intensity relative to DMSO (% of DMSO); higher = stronger H1.0 induction, active = 140 or more
How it was run: as §1
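For H1.0 immunofluorescence intensity relative to DMSO in this document: TDF is a line of transformed human dermal fibroblasts of mesenchymal origin.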
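For cell number relative to DMSO in this document: TDF denotes transformed human dermal fibroblasts of mesenchymal origin.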

| Structure (SMILES) | cell number (HCC1569 [1]) | cell number (TDF [2]) | H1.0 immunofluorescence intensity (TDF [3]) | H1.0 immunofluorescence intensity (HCC1569 [4]) |
| --- | --- | --- | --- | --- |
| Cl.Cl.Cl.Ic1ccc(N2CCN(Cc3c[nH]c4ncccc34)CC2)cc1 [L-750,667 trihydrochloride] | 103 | 101 | 103 (inactive) | 108 (inactive) |
| CN1C2CCC1CC(OC(c1ccccc1)c1ccccc1)C2.CS(=O)(=O)O (centres undefined) [Benztropine mesylate] | 97.2 | 114 | 97.6 (inactive) | 97.7 (inactive) |
| O=C(O)c1cn(-c2ccc(F)cc2)c2cc(N3CCNCC3)c(F)cc2c1=O [Sarafloxacin] | 105 | 95.3 | 99.5 (inactive) | 95.9 (inactive) |
| CCOC(=O)Oc1c(OC)cc(C(=O)OC2CC3CN4CCc5c([nH]c6cc(OC)ccc56)C4CC3C(C(=O)OC)C2OC)cc1OC (centres undefined) [Syrosingopine] | 94.7 | 104 | 96.8 (inactive) | 105 (inactive) |
| CC(C)COCC(CN(Cc1ccccc1)c1ccccc1)N1CCCC1.Cl (centres undefined) [Bepridil.HCl] | 102 | 103 | 93.1 (inactive) | 99.1 (inactive) |
| C=C1C(=CC=C2CCCC3(C)C2CCC3C(C)CCCC(C)C)CC(O)CC1O (centres undefined) [Alfacalcidol] | 100 | 101 | 96.5 (inactive) | 101 (inactive) |
| c1ccc(-c2[nH]ncc2-c2ccnc3ccccc23)nc1 | 98 | 107 | 94.8 (inactive) | 102 (inactive) |
| C[N+](C)(C)CC=O.[Cl-] [Betaine aldehyde chloride] | 104 | 115 | 94.6 (inactive) | 83.1 (inactive) |
| CC(C)C(CO)Nc1nc(Nc2cccc(Cl)c2)c2ncn(C(C)C)c2n1 (centres undefined) [Purvalanol A] | 68.8 ± 4.3 | 61.8 ± 9.4 | 98.3 (inactive) | 129 (inactive) |
| Cl.Cl.O=S(=O)(c1cccc2cnccc12)N1CCCNCC1 | 107 | 95 | 99.5 (inactive) | 94.3 (inactive) |
| COc1ccc2cc1Oc1ccc(cc1)CC1c3cc(c(OC)cc3CCN1C)Oc1c(OC)c(OC)cc3c1C(C2)N(C)CC3 (centres undefined) [Isotetrandrine] | 97.9 | 83.8 | 111 (inactive) | 103 (inactive) |
| CNC(=C[N+](=O)[O-])NCCSCc1ccc(CN(C)C)o1.Cl [Ranitidine hydrochloride] | 101 | 113 | 91.6 (inactive) | 85.1 (inactive) |
| CCCCCN(CCCCC)C(=O)C(CCC(=O)[O-])NC(=O)c1ccc(Cl)c(Cl)c1.[Na+] (centres undefined) [Lorglumide sodium] | 103 | 107 | 100 (inactive) | 89.8 (inactive) |
| COc1cc(-c2oc3cc(O)cc(O)c3c(=O)c2O)ccc1O [Isorhamnetine] | 97.1 | 97.1 | 97.1 (inactive) | 116 (inactive) |
| CC1(C)C(=O)N(CCN2CCC(C(=O)c3ccc(F)cc3)CC2)c2ccccc21.Cl [LY-310,762 hydrochloride] | 101 | 94.5 | 94.2 (inactive) | 95.7 (inactive) |
| Cc1cccc(-c2[nH]c(C(C)(C)C)nc2-c2ccc3c(c2)OCO3)n1.Cl [TGF-b RI Inhibitor III] | 96.3 | 84 | 97.7 (inactive) | 122 (inactive) |
| CN(C)CCCN1c2ccccc2Sc2ccccc21.Cl [Promazine hydrochloride] | 103 | 107 | 118 (inactive) | 110 (inactive) |
| COc1ccc(C2CC(=O)c3c(O)cc(OC4OC(CO)C(O)C(O)C4OC4OC(C)C(O)C(O)C4O)cc3O2)cc1O (centres undefined) [Neohesperidin] | 99.8 | 104 | 107 (inactive) | 96.3 (inactive) |
| CCCCCN(CCCCC)C(=O)C(CCC(=O)O)NC(=O)c1ccc(Cl)c(Cl)c1 (centres undefined) [Lorglumide] | 100 | 91.5 | 102 (inactive) | 96.4 (inactive) |
| CC(=O)OCC1OC([S-])C(OC(C)=O)C(OC(C)=O)C1OC(C)=O.CCP(CC)CC.[Au+] (centres undefined) [Auranofin] | 38 | 15.4 | 155 (active) | 146 (active) |
| COc1ccccc1N1CCN(CCN(C(=O)C2CCCCC2)c2ccccn2)CC1.O=C(O)C=CC(=O)O | 104 | 102 | 101 (inactive) | 100 (inactive) |
| Nc1nccc2c1ncn2C1OC(CO)C(O)C1O (centres undefined) [3-deazaadenosine] | 97 | 88.2 | 93.7 (inactive) | 88.8 (inactive) |
| Br.CN1C2CCC1CC(OC(=O)C(O)c1ccccc1)C2 (racemic) [DL-Homatropine hydrobromide] | 106 | 109 | 91.5 (inactive) | 85.8 (inactive) |
| O=c1nc[nH]c2c1ncn2C1CCC(CO)O1 (centres undefined) [Didanosine] | 101 | 98.9 | 95.7 (inactive) | 109 (inactive) |
| CC12CCC(=O)C=C1CCC1C2C(O)CC2(C)C(C(=O)CO)CCC12 (centres undefined) [Corticosterone] | 101 ± 2.6 | 103.3 ± 0.6 | 92.8 (inactive) | 100 (inactive) |
| C=CCc1ccc(O)c(OC)c1 [Eugenol] | 103 | 114 | 89.5 (inactive) | 95.1 (inactive) |

| Structure (SMILES) | cell number (HCC1569 [1]) | cell number (TDF [2]) | H1.0 immunofluorescence intensity (TDF [3]) | H1.0 immunofluorescence intensity (HCC1569 [4]) |
| --- | --- | --- | --- | --- |
| O=C(Nc1cccc(Cl)c1)Nc1ncc(CCNc2ncnc3ccsc23)s1 | 66.1 | 42.9 | 103 (inactive) | 178 (active) |
| CCCCCCCCCCCC=CCCCCCC(=O)O [7(E)-Nonadecenoic acid] | 98.7 | 104 | 96.9 (inactive) | 94.3 (inactive) |
| CN(N=O)C(=O)NC1C(O)OC(CO)C(O)C1O (centres undefined) [Streptozocin] | 101 | 102 | 96.1 (inactive) | 87.6 (inactive) |
| Cl.NC(N)=NC(=O)Cc1c(Cl)cccc1Cl [Guanfacine.HCl] | 101 | 82.4 | 102 (inactive) | 107 (inactive) |
| CC(C)=CCCC(C)(O)C1CCC2(C)C1CCC1C3(C)CCC(=O)C(C)(C)C3CCC12C (centres undefined) [Dipterocarpol] | 95.8 | 102 | 97.8 (inactive) | 82.7 (inactive) |
| C=C1NC(=O)C2=C(CCSC2)N1 | 102 | 99.5 | 95.5 (inactive) | 92.2 (inactive) |
| CC(C)NCC(O)c1ccc(O)c(O)c1.Cl (racemic) | 104 | 94 | 97.4 (inactive) | 99 (inactive) |
| COC(=O)[C@@H](N)CSCC=C(C)CCC=C(C)CCC=C(C)C [S-Farnesyl-L-cysteine methylester] | 106 | 94.7 | 95.6 (inactive) | 103 (inactive) |
| C[N+](C)(C)CCOC(=O)CCC(=O)OCC[N+](C)(C)C.O.O.[Cl-].[Cl-] | 103 | 104 | 92.5 (inactive) | 102 (inactive) |
| COc1cc(OC)cc(-c2cc3cnc(N)nc3nc2NC(=O)NC(C)(C)C)c1 | 84.2 | 90.4 | 101 (inactive) | 139 (inactive) |
| CC1=NC(=NNc2ccc(S(=O)(=O)[O-])cc2S(=O)(=O)[O-])C(COP(=O)([O-])[O-])=C(C=O)C1=O.[Na+].[Na+].[Na+].[Na+] | 102 | 103 | 90.1 (inactive) | 97.3 (inactive) |
| O.O.O=c1c(O)c(-c2ccc(O)c(O)c2)oc2cc(O)cc(O)c12 [Quercetin dihydrate] | 88.6 | 98.7 | 90.2 (inactive) | 134 (inactive) |
| NC(=O)NO [Hydroxyurea] | 103 | 108 | 93.9 (inactive) | 91.8 (inactive) |
| Cl.Clc1ccc2nsnc2c1NC1=NCCN1 [Tizanidine.HCl] | 118 | 116 | 104 (inactive) | 83.4 (inactive) |
| O=C(c1ccc(OCCN2CCCCC2)cc1)c1c(-c2ccc(O)cc2)sc2cc(O)ccc12 [Raloxifene] | 95.5 | 105 | 102 (inactive) | 127 (inactive) |
| CCCCCCCCCCCCCCCCCCCC(=O)O [Eicosanoic acid] | 99.8 | 102 | 102 (inactive) | 101 (inactive) |
| N[C@H](CCC(=O)NCS(=O)(=O)O)C(=O)O [gamma-D-Glutamylaminomethylsulfonic acid] | 101 | 109 | 96.1 (inactive) | 93.6 (inactive) |
| CCCCC(C)(O)CC=CC1C(O)CC(=O)C1CCCCCCC(=O)OC (centres undefined) [Misoprostol] | 106 | 107 | 93.2 (inactive) | 108 (inactive) |
| CCCCCC=CCC=CCCCCCCCCCCC(=O)O [12(Z), 15(Z)-Heneicosadienoic acid] | 100 | 103 | 94.4 (inactive) | 105 (inactive) |
| CC(C)=CCCC(C)=CCCC(C)=CCSCC(=O)O [Farnesylthoiacetic acid] | 100 | 101 | 97.7 (inactive) | 96.1 (inactive) |
| Cc1cncc2cccc(S(=O)(=O)N3CCCN(C(=O)CN)CC3C)c12.Cl.Cl.O (centres undefined) [Rho Kinase Inhibitor IV] | 78.3 | 42.8 | 98.4 (inactive) | 131 (inactive) |
| CCCCCCCC(=O)c1c(O)cc(O)cc1CC(=O)OCC [ethyl (3,5-dihydroxy-2-octanoylphenyl)acetate] | 104 | 106 | 96.7 (inactive) | 121 (inactive) |
| OCCC#Cc1nc(-c2ccc(F)cc2)c(-c2ccncc2)n1CCCc1ccccc1 | 91.8 | 105 | 82.7 (inactive) | 111 (inactive) |
| CCCC(CCC)C(N)=O [2-propylpentanamide] | 112 | 106 | 97 (inactive) | 95.6 (inactive) |
| Cn1ccc(NC(=O)c2cc(Oc3ccc(C(=O)N4CCC4)c(F)c3)c3c(c2)OC(C)(C)C3)n1 | 103 | 94.2 | 102 (inactive) | 105 (inactive) |
